About 2,000 (36%) of roughly 5,500 compounds were called active. About 18% were inconclusive and are not listed. Cut-off read from the data, not from the text of the source: active = normalized growth mostly below about 0.91 (no sharp cut-off); inconclusive = no clear call, values can overlap the other calls; inactive = mostly above about 0.92. The list shows a part of the results. Where a SMILES comes first, the peptide text is derived from it. Bridges are numbered along the chain shown (N, C = ends). [ ]: non-standard residue; d: D form. The star is where a group is joined. ξ: configuration not given here. ξDab(CH2SO3H) = NC(CCNCS(=O)(=O)O)C(=O)O; Heptanoyl(6-Me) = CC(C)CCCCC(=O)*; Dab = NCC[CH](N)C(=O)O
Assay: chemical genetic growth profiling, strain panel (AID 1159580);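 note: tested at 20 µM; growth read once vehicle control cultures reached saturation at 30 °C; 1 = growth at the plate median or of vehicle wells; lower values mean less growth of the strain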
Settings: growth OD

Measured: normalized growth

CCC(C)C1NC(=O)C(CCNCS(=O)(=O)O)NC(=O)C(NC(=O)C(CCNCS(=O)(=O)O)NC(=O)C(NC(=O)C(CCNCS(=O)(=O)O)NC(=O)CCCCC(C)C)C(C)O)CCNC(=O)C(C(C)O)NC(=O)C(CCNCS(=O)(=O)O)NC(=O)C(CCNCS(=O)(=O)O)NC(=O)C(C(C)CC)NC1=O (configuration not stated) ({Heptanoyl(6-Me)}-[ξDab(CH2SO3H)]T[ξDab(CH2SO3H)][Dab][ξDab(CH2SO3H)]II[ξDab(CH2SO3H)][ξDab(CH2SO3H)]T; lactam 4-C; configuration not given here)
inactive: S. cerevisiae deletion strains, locus YJR075W, strain HOC1, active compounds read low 1 | S. cerevisiae deletion strains, locus YKL009W, strain mrt4, active compounds read low 0.986 | S. cerevisiae deletion strains, locus YKL068W, active compounds read low 0.964 | S. cerevisiae deletion strains, locus YKL085W, strain MDH1 (second series), active compounds read low 0.951 | S. cerevisiae deletion strains, locus YKL085W, strain MDH1, active compounds read low 0.951 | S. cerevisiae deletion strains, locus YKL160W, strain elf1, active compounds read low 1.02 | S. cerevisiae deletion strains, locus YKL190W, strain CNB1, active compounds read low 0.969 | S. cerevisiae deletion strains, locus YKR001C, strain vps1, active compounds read low 0.972 | S. cerevisiae deletion strains, locus YKR026C, strain gcn3, active compounds read low 0.98 | S. cerevisiae deletion strains, locus YKR091W, strain srl3, active compounds read low 0.98 | S. cerevisiae deletion strains, locus YLL001W, strain dnm1, active compounds read low 0.994 | S. cerevisiae deletion strains, locus YLL026W, active compounds read low 0.997 | S. cerevisiae deletion strains, locus YLL041C, strain sdh2, active compounds read low 0.993 | S. cerevisiae deletion strains, locus YLR027C, strain aat2, active compounds read low 0.995 | S. cerevisiae deletion strains, locus YLR039C, strain RIC1, active compounds read low 0.962 | S. cerevisiae deletion strains, locus YLR058C, strain SHM2, active compounds read low 0.988 | S. cerevisiae deletion strains, locus YLR102C, strain apc9, active compounds read low 0.962 | S. cerevisiae deletion strains, locus YLR113W, strain HOG1, active compounds read low 1.1 | S. cerevisiae deletion strains, locus YLR221C, strain rsa3, active compounds read low 0.99 | S. cerevisiae deletion strains, locus YLR258W, strain gsy2, active compounds read low 0.99 | S. cerevisiae deletion strains, locus YLR262C, strain YPT6 (second series), active compounds read low 0.997 | S. cerevisiae deletion strains, locus YLR262C, strain YPT6, active compounds read low 0.992 | S. cerevisiae deletion strains, locus YLR268W, strain sec22, active compounds read low 0.978 | S. cerevisiae deletion strains, locus YLR320W, strain mms22, active compounds read low 0.96 | S. cerevisiae deletion strains, locus YLR330W, strain CHS5, active compounds read low 0.968 | S. cerevisiae deletion strains, locus YLR342W, strain FKS1 (second series), active compounds read low 1.02 | S. cerevisiae deletion strains, locus YLR342W, strain FKS1, active compounds read low 1 | S. cerevisiae deletion strains, locus YLR357W, strain rsc2, active compounds read low 0.963 | S. cerevisiae deletion strains, locus YLR370C, strain arc18, active compounds read low 0.979 | S. cerevisiae deletion strains, locus YLR371W, strain rom2, active compounds read low 0.962 | S. cerevisiae deletion strains, locus YLR384C, strain iki3, active compounds read low 0.998 | S. cerevisiae deletion strains, locus YLR418C, strain cdc73, active compounds read low 0.989 | S. cerevisiae deletion strains, locus YML016C, strain PPZ1, active compounds read low 0.978 | S. cerevisiae deletion strains, locus YML032C, strain rad52, active compounds read low 0.963 | S. cerevisiae deletion strains, locus YML120C, strain ndi1, active compounds read low 0.971 | S. cerevisiae deletion strains, locus YML124C, strain tub3, active compounds read low 0.964 | S. cerevisiae deletion strains, locus YMR058W, strain fet3, active compounds read low 0.987 | S. cerevisiae deletion strains, locus YMR078C, strain ctf18, active compounds read low 0.976 | S. cerevisiae deletion strains, locus YMR125W, strain sto1, active compounds read low 0.973 | S. cerevisiae deletion strains, locus YMR129W, active compounds read low 0.979 | S. cerevisiae deletion strains, locus YMR205C, strain PFK2, active compounds read low 0.958 | S. cerevisiae deletion strains, locus YMR223W, strain ubp8, active compounds read low 0.99 | S. cerevisiae deletion strains, locus YMR231W, strain pep5, active compounds read low 0.987 | S. cerevisiae deletion strains, locus YMR263W, strain SAP30, active compounds read low 0.985 | S. cerevisiae deletion strains, locus YMR307W, strain GAS1, active compounds read low 1.12 | S. cerevisiae deletion strains, locus YNL067W, strain RPL9B, active compounds read low 0.991 | S. cerevisiae deletion strains, locus YNL071W, strain lat1, active compounds read low 0.981 | S. cerevisiae deletion strains, locus YNL128W, strain TEP1, active compounds read low 0.971 | S. cerevisiae deletion strains, locus YNL153C, strain GIM3, active compounds read low 0.987 | S. cerevisiae deletion strains, locus YNL183C, strain NPR1, active compounds read low 0.935 | S. cerevisiae deletion strains, locus YNL209W, strain ssb2, active compounds read low 1.02 | S. cerevisiae deletion strains, locus YNL233W, strain BNI4, active compounds read low 0.996 | S. cerevisiae deletion strains, locus YNL248C, strain rpa49, active compounds read low 1.02 | S. cerevisiae deletion strains, locus YNL250W, strain rad50, active compounds read low 0.95 | S. cerevisiae deletion strains, locus YNL271C, strain bni1, active compounds read low 0.963 | S. cerevisiae deletion strains, locus YNL298W, strain CLA4, active compounds read low 0.974 | S. cerevisiae deletion strains, locus YNL307C, strain MCK1, active compounds read low 0.982 | S. cerevisiae deletion strains, locus YNL322C, strain KRE1 (second series), active compounds read low 0.983 | S. cerevisiae deletion strains, locus YNL322C, strain KRE1, active compounds read low 0.972 | S. cerevisiae deletion strains, locus YNR049C, strain mso1, active compounds read low 0.994 | S. cerevisiae deletion strains, locus YNR052C, strain pop2, active compounds read low 0.968 | S. cerevisiae deletion strains, locus YOL006C, strain TOP1, active compounds read low 1.02 | S. cerevisiae deletion strains, locus YOL012C, strain htz1 0.945 | S. cerevisiae deletion strains, locus YOL147C, strain pex11, active compounds read low 0.982 | S. cerevisiae deletion strains, locus YOR001W, strain rrp6, active compounds read low 0.961 | S. cerevisiae deletion strains, locus YOR061W, strain CKA2, active compounds read low 0.978 | S. cerevisiae deletion strains, locus YOR069W, strain VPS5, active compounds read low 0.983 | S. cerevisiae deletion strains, locus YOR070C, strain gyp1, active compounds read low 0.996 | S. cerevisiae deletion strains, locus YOR080W, strain dia2, active compounds read low 0.984 | S. cerevisiae deletion strains, locus YOR083W, strain WHI5, active compounds read low 0.987 | S. cerevisiae deletion strains, locus YOR106W, strain vam3, active compounds read low 1.03 | S. cerevisiae deletion strains, locus YOR136W, strain idh2, active compounds read low 0.966 | S. cerevisiae deletion strains, locus YOR144C, strain elg1, active compounds read low 0.962 | S. cerevisiae deletion strains, locus YOR184W, strain ser1, active compounds read low 1.01 | S. cerevisiae deletion strains, locus YOR231W, strain MKK1, active compounds read low 0.998 | S. cerevisiae deletion strains, locus YOR265W, strain rbl2, active compounds read low 0.998 | S. cerevisiae deletion strains, locus YOR270C, strain vph1, active compounds read low 0.834 | S. cerevisiae deletion strains, locus YOR290C, strain snf2, active compounds read low 1.01 | S. cerevisiae deletion strains, locus YOR316C, strain cot1, active compounds read low 0.947 | S. cerevisiae deletion strains, locus YPL051W, strain arl3, active compounds read low 1 | S. cerevisiae deletion strains, locus YPL055C, strain LGE1, active compounds read low 0.991 | S. cerevisiae deletion strains, locus YPL078C, strain atp4, active compounds read low 0.998 | S. cerevisiae deletion strains, locus YPL106C, strain sse1, active compounds read low 0.941 | S. cerevisiae deletion strains, locus YPL240C, strain hsp82, active compounds read low 0.988 | S. cerevisiae deletion strains, locus YPL241C, strain CIN2, active compounds read low 0.974 | S. cerevisiae deletion strains, locus YPL256C, strain CLN2, active compounds read low 1.06 | S. cerevisiae deletion strains, locus YPR119W, strain clb2, active compounds read low 0.955 | S. cerevisiae deletion strains, locus YPR141C, strain kar3, active compounds read low 0.937 | S. cerevisiae deletion strains, locus YPR163C, strain tif3, active compounds read low 0.971 | S. cerevisiae deletion strains, locus YPR167C, strain met16, active compounds read low 0.945 | S. cerevisiae deletion strains, strain wtn01, active compounds read low 0.973 | S. cerevisiae strains, strain wild type, active compounds read low 0.98

From PubChem BioAssay AID1159580 (chemical genetic matrix, 2015)
